Most compounds without a hit are left out; they make up all but 0.87% or so of the library.
APE1 inh: APE1 (human) endonuclease inhibition. P27695. recombinant APE1, TAMRA/BHQ-2 abasic DNA cleavage fluorescence. Potency, µM (top dose mostly 65.8 µM), without a hit: top-dose activity change, negative = inhibition, hits mostly inhibitors. 350,000 compounds, 0.35% hits. AID 2517;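 also: plate controls were vehicle for no effect and reference inhibitor for full effect; nearly all actives have a fitted effect of over 55% in size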
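Substrate: short duplex with […] THF abasic site, 5'-TAMRA and 3'-BHQ-2, 50 nM final. APE1 at 0.75 nM, preincubated 15 min RT with compound. Fluorescence increase from first to third read measured activity.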
RECQ1 inh-1: RECQ1 (human) helicase inhibition; Potency, µM (top dose mostly 57.3 µM), for the others: at the top dose activity, negative = inhibition, hits mostly inhibitors; AID 2549; 240,000 compounds, 0.54% hits; RECQ1 DNA unwinding, red fluorescence kinetic read; P46063;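 also: plate controls were vehicle for no effect and no enzyme for full effect; nearly all actives have a fitted effect of over 30% in size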
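RECQ1T1 50 nM; forked duplex (20 bp + 30-nt ss tails) 200 nM, ATP 2 mM final; pH 8.0, 2 mM MgCl2, 2.5 ug/ml poly(dI-dC); 15 min compound preincubation; discontinuous kinetic read over 2 h at RT.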
RGS4 inh: blocks human RGS4-accelerated GTP hydrolysis; Transcreener GDP fluorescence polarization, RGS4-accelerated GTP hydrolysis; 390,000 compounds, 0.039% hits; Potency, µM (doses to about 114 µM), inactives show top-dose activity change, negative = inhibition, actives largely listed as inhibitors; P49798; AID 504845; also: nearly all actives have a fitted effect of over 75% in size
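MLSMR compounds (23 nl, pin-transferred) preincubated 10 min at room temperature with a 500nM (2x) first reagent, then RGS4 at 900nM (2x) plus Transcreener GDP mix added; fluorescence polarization (620/688 nm) read before and after 90 min at 30 °C.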
KAT2A inh: GCN5L2 (KAT2A) acetyltransferase inhibition | 390,000 compounds, 0.21% hits | GCN5L2 HAT assay, ThioGlo1 CoA-SH fluorescence | Potency, µM (highest dose often 58.9 µM), without a hit: top-dose activity change, negative = inhibition, most hits filed as inhibitors | Q92830 | AID 504327
Target sequence (Q92830 whole entry, looked up): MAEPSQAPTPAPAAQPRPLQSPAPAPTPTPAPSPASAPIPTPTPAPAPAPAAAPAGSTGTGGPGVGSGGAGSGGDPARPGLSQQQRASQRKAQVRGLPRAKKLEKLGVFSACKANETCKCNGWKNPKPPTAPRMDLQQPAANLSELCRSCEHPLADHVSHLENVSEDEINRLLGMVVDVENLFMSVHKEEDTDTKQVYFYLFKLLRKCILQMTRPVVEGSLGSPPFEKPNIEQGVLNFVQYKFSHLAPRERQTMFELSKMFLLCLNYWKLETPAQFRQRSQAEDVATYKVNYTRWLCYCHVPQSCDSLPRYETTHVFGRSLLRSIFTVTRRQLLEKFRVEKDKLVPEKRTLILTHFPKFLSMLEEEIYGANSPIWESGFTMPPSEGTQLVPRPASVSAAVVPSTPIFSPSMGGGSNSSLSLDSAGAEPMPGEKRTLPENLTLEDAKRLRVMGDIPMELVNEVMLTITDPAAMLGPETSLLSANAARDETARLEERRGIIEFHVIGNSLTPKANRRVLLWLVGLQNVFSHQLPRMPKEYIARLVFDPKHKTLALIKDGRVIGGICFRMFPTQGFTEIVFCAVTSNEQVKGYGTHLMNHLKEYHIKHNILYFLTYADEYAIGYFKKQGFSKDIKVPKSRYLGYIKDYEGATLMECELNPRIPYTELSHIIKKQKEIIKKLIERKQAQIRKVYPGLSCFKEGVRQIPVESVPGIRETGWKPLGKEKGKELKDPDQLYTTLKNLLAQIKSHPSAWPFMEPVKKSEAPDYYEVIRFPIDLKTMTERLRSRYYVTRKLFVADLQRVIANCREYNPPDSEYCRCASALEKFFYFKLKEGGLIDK
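qHTS, 1536-well. 20nM enzyme, pH 7.5 HEPES/EDTA/Tween-20 buffer; 15 min compound preinc., RT. Start: 75uM H3(1-25), 70uM AcCoA, 50uM ThioGlo1. Read Ex340/Em540 at t=0 (autofluorescence flag) and t=20 min.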
BLM helicase inh: blocks DNA unwinding by human BLM helicase; 350,000 compounds, 0.2% hits; Potency, µM (doses to about 56.1 µM), inactives show top-dose activity change, negative = inhibition, usual class: inhibitors; recombinant BLM DNA unwinding, fluorescence dequenching; AID 2528;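 also: plate controls were vehicle for no effect and no enzyme for full effect; nearly all actives have a fitted effect of over 35% in size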
TDP1 block: blocks human tyrosyl-DNA phosphodiesterase 1. Q9NUW8. recombinant TDP1, AlphaScreen DNA substrate cleavage. Potency, µM (doses to about 130 µM), for the others: top-dose activity change, negative = inhibition, usual class: inhibitors. 350,000 compounds, 0.28% hits. AID 485290; also: nearly all actives have a fitted effect of over 40% in size
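Tdp1 1 nM final; 15 min RT w/ cpd; substrate 15 nM, 5 min; beads 10 ug/ml, 10 min; AlphaScreen read. Neg ctrl: no enzyme.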
RECQ1 conf: confirmation of human RECQ1 helicase inhibitors. shares compounds with RECQ1 inh-1. 610 compounds, 28% hits. RECQ1 helicase DNA unwinding, fluorescence. Potency, µM (series often up to 229 µM), for the others: at the top dose activity change, negative = inhibition, actives largely listed as inhibitors; also: nearly all actives have a fitted effect of over 45% in size
RECQ1 ADP FP: displaces ADP in a fluorescence polarization counter-screen for RECQ1 hits. shares compounds with RECQ1 inh-1. ADP fluorescence polarization displacement counterscreen. Potency, µM (top dose mostly 228 µM), inactives show at the top dose activity change, negative = inhibition, actives largely listed as inhibitors. 530 compounds, 27% hits; also: nearly all actives have a fitted effect of over 45% in size
RECQ1 inh-2: blocks human RECQ1 DNA unwinding; shares compounds with RECQ1 inh-1; AID 504841; 1,100 compounds, 15% hits; recombinant RECQ1 DNA unwinding, red fluorescence; Potency, µM (series often up to 119 µM), without a hit: top-dose activity, negative = inhibition, usual class: inhibitors; also: nearly all actives have a fitted effect of over 50% in size
The depositor's hits bear a star; [ ] = dose if it differs, or a comment. Calls follow the shape of the dose curve; as a rule, active = well fitted curve in the direction sought with a large enough effect; inconclusive = small, poorly fitted or top-dose-only effect, or another doubt; inactive = no such curve, though single readings can be large; an effect the other way counts as inactive or inconclusive. Unless noted, % is scaled to controls: 0 for no effect and ±100 for the full control effect; potency is read from the fitted curve at half-maximal effect.

How did CCn1c(CSc2nnc(-c3ccncc3)n2CCOC)nc2cc(C(=O)O)ccc21 do in these assays?
APE1 inh: -8%; RECQ1 inh-1: 22µM*; RGS4 inh: inconclusive; KAT2A inh: -4%; BLM helicase inh: -10%; TDP1 block: 2%; RECQ1 conf: 56µM*; RECQ1 ADP FP: 4.5µM*; RECQ1 inh-2: -178%

What do the screens show for `CNc1ccc(C(=O)Oc2cc(O/N=[N+](\[O-])N(C)C)c([N+](=O)[O-])cc2[N+](=O)[O-])cc1`?
APE1 inh: inconclusive; RECQ1 inh-1: 7%; RGS4 inh: -27%; BLM helicase inh: -9%; TDP1 block: 2%

How did COc1ccc(C2Nc3ccccc3C(=O)N2Cc2cccc(C(F)(F)F)c2)cc1COc1ccc(NC(C)=O)cc1 (stereo not drawn) do in these assays?
TDP1 block: 2%

Results for O=C(O)CCc1ccc(-c2ccc(Br)cc2)n1CC(=O)O ?
APE1 inh: -9%; RECQ1 inh-1: 32µM*; RGS4 inh: -8%; KAT2A inh: -11%; BLM helicase inh: -15%; TDP1 block: 3%; RECQ1 inh-2: inconclusive

What do the screens show for `COc1cccc(CNc2nc3nc(C)cc(C)n3n2)c1`?
APE1 inh: -2%; RECQ1 inh-1: -17%; RGS4 inh: -12%; KAT2A inh: -16%; BLM helicase inh: 0%; TDP1 block: 4%

What do the screens show for `O=C(N=c1ccn(-c2nc3ccccc3nc2NS(=O)(=O)c2ccc(Cl)cc2)cc1)c1cccs1`?
APE1 inh: -9%; RECQ1 inh-1: inconclusive; RGS4 inh: -10%[11.4 µM]; KAT2A inh: -4%; BLM helicase inh: -10%; RECQ1 inh-2: -23%

What do the screens show for `O=C(c1cc(-c2ccco2)nc2ccccc12)N1CCN(Cc2ccccc2)CC1`?
APE1 inh: -6%; RGS4 inh: 9%; KAT2A inh: -18%; TDP1 block: 2%[56.1 µM]

How did CC(C)[C@H](NS(=O)(=O)c1ccc2c(c1)OCCO2)C(=O)OCC(=O)Nc1cc(Cl)ccc1Cl do in these assays?
APE1 inh: 10%; RECQ1 inh-1: 50µM*; RGS4 inh: inconclusive; KAT2A inh: -9%; BLM helicase inh: -6%; TDP1 block: 3%; RECQ1 inh-2: -16%

What do the screens show for `C=C1C=C(C(F)F)n2ncc(C(=O)Nc3ccccc3OCC)c2N1`?
APE1 inh: 58%

What do the screens show for `COc1ccccc1-c1csc(NC(=O)c2cc(-c3cccs3)nc3ccccc23)n1`?
APE1 inh: 15%; RECQ1 inh-1: inconclusive; RGS4 inh: -5%; KAT2A inh: -9%; BLM helicase inh: -15%; TDP1 block: 1%; RECQ1 inh-2: -13%

What do the screens show for `CC(C)(C)OC(=O)NCCOCCOCCOc1ccc(-c2no[n+]([O-])c2C#N)cc1`?
APE1 inh: -2%

Results for O=C(C[C@@H]1C/C=C\C[C@@H](Cc2ccc(F)cc2)C(=O)OC[C@@H](Cc2c[nH]c3ccccc23)NC1=O)NCCO ?
APE1 inh: -16%; RGS4 inh: -10%; KAT2A inh: -1%; TDP1 block: 2%

Results for CCN1CCN(C(c2ccc(C(F)(F)F)cc2)c2ccc3cccnc3c2O)CC1 (stereo not drawn) ?
APE1 inh: 53%; RGS4 inh: inconclusive; KAT2A inh: 2%; BLM helicase inh: -8%

How did CC(=O)c1sc2nc(-c3ccco3)ccc2c1N do in these assays?
APE1 inh: 3.2µM*; RECQ1 inh-1: 3.5µM*; RGS4 inh: -7%; KAT2A inh: inconclusive; BLM helicase inh: inconclusive; RECQ1 inh-2: -21%

How did CC[C@@]1([C@@H]2O[C@@H]([C@H]3O[C@@](O)(CO)[C@H](C)C[C@@H]3C)C[C@@H]2C)CC[C@H]([C@]2(C)CC[C@]3(C[C@H](O)[C@@H](C)[C@@H]([C@@H](C)[C@@H](OC)[C@H](C)C(=O)O)O3)O2)O1 (stereo in doubt) do in these assays?
APE1 inh: -2%

Results for CCOC(=O)c1cc(S(=O)(=O)Nc2c(C)cc(C)cc2C)[nH]n1 ?
RGS4 inh: -36%; KAT2A inh: -1%; BLM helicase inh: 0%; TDP1 block: 5%

Results for Cc1ccccc1N1C(S)=C(C#N)C(=O)NC1c1cccs1 (stereo not drawn) ?
APE1 inh: inconclusive; RECQ1 inh-1: inactive; RGS4 inh: inconclusive; KAT2A inh: -7%; BLM helicase inh: 0%; TDP1 block: 8%

What do the screens show for `Cc1cc(/C=C2\SC(=S)NC2=O)c(C)n1C`?
APE1 inh: -4%; RECQ1 inh-1: 0.32µM*; RGS4 inh: -40%; KAT2A inh: -3%; BLM helicase inh: -18%; TDP1 block: -2%; RECQ1 conf: 45µM*; RECQ1 ADP FP: 10µM*

What do the screens show for `CCN(CC)C(=O)c1nn(-c2ccc(OC)cc2)c(=O)c2c(N)scc12`?
TDP1 block: -4%

Screening results from PubChem BioAssay.
